The list is not random: actives were taken first. Their share in the collection is about 2.9%.
PAFAH2 FP inh: PAFAH2 enzyme inhibitors, primary screen, biochemical, fluorescence polarization, human; AID 492956, 2010; inhibition, % at 3.39 µM; actives 0.99% (n = 340,000); recombinant PAFAH2, FP-rhodamine activity probe;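 active = inhibition above the mean over all tested compounds plus 3 SD, cut at about 30% in these data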;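 also: inhibitors block probe labeling of enzyme so polarization drops; 0% = enzyme with DMSO and 100% = wells lacking PAFAH2 protein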
rCAG binder: binders of r(CAG) RNA repeats, primary screen, biochemical, fluorescence; r(CAG) RNA repeat, TO-PRO-1 dye displacement fluorescence; inhibition, % at 3 µM; actives 1.3% (n = 370,000);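 active = inhibition above the plate cutoff, the mean of all test compounds on that plate plus 3 SD, cut at about 35% in these data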;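 also: 0% = DMSO alone and 100% = 100 µM mitoxantrone as full dye displacement; higher means more dye released from RNA so lower well fluorescence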
ZTA DNA inh: ZTA (EBV) inhibition in EBNA-1 counter-screen; P03206; ZTA-DNA binding, fluorescence polarization; inhibition, % at 11 µM; actives 0.15% (n = 320,000); in the data active = inhibition above about 33%
Target sequence (P03206 whole entry, looked up): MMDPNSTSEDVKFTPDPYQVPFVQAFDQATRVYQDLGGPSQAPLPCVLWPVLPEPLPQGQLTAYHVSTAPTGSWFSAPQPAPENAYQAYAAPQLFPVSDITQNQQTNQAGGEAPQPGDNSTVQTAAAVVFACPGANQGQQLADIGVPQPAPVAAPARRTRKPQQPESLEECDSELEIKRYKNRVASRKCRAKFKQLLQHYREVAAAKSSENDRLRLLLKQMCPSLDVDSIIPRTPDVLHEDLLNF
PAFAH1B3 inh: PAFAH1B3 enzyme inhibitors, primary screen, biochemical, fluorescence polarization, human | actives 0.28% (n = 340,000) | Platelet-activating factor acetylhydrolase IB subunit alpha1 (Homo sapiens), Q15102 | inhibition, % at 3.39 µM | recombinant PAFAH1B3, FP-rhodamine probe;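 active = inhibition above the screen-wide average of all tested compounds plus 3 SD, cut at about 25% in these data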;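 also: 0% = enzyme with DMSO only and 100% = wells lacking PAFAH1B3 protein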
Target sequence (Q15102 whole entry, looked up): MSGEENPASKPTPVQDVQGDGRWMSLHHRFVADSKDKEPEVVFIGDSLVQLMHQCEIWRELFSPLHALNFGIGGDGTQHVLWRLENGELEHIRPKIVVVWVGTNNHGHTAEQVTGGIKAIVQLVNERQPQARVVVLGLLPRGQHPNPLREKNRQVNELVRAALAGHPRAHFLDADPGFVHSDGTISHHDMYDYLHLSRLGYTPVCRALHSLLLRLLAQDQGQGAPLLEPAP
PAFAH1B2 FP inh: PAFAH1B2 enzyme inhibitors, primary screen, biochemical, fluorescence polarization, human; Platelet-activating factor acetylhydrolase IB subunit alpha2 (Homo sapiens), P68402; recombinant PAFAH1B2, FP-rhodamine activity probe; actives 1.2% (n = 340,000); inhibition, % at 3.39 µM;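 active = inhibition above the mean of all tested compounds plus 3 SD, cut at about 24% in these data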;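 also: 0% = enzyme with DMSO and 100% = wells lacking PAFAH1B2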
Target sequence (P68402 whole entry, looked up): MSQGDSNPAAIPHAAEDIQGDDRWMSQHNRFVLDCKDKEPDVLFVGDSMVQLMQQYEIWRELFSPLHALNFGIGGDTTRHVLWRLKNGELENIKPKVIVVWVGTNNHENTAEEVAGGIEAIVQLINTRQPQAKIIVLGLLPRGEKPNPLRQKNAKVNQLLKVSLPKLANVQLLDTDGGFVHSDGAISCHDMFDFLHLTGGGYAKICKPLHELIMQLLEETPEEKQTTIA
EBNA-1 inh: EBNA-1 DNA-binding inhibitors, primary screen, biochemical, fluorescence polarization. inhibition, % at 14.8 µM. actives 0.34% (n = 300,000); in the data active = inhibition above about 28%
EBNA-1 confirm: EBNA-1 DNA-binding inhibitors, retest, confirmation, biochemical, fluorescence polarization, triplicate; shares compounds with EBNA-1 inh; Recombinant EBNA-1 DBD, Cy5-DNA fluorescence polarization; inhibition, % at 14.8 µM; actives 35% (n = 830);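 active = mean inhibition across replicates above a set limit taken from the earlier primary screen, cut at about 28% in these data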;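 also: plate controls were EBNA-1 protein with DMSO for no effect and wells lacking EBNA-1 for full effect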
ZTA counter trip: EBV Zta DNA binding inhibitors, counter-screen for EBNA-1 inhibitor project, biochemical, fluorescence polarization, triplicate; shares compounds with EBNA-1 inh; Zta-ZRE DNA binding, Cy5 fluorescence polarization; inhibition, % at 11.1 µM; 830 tested, under 10 active;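 active = mean inhibition over triplicates above a set limit taken from the primary EBNA-1 screen, cut at about 37% in these data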;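 also: purified full length Zta protein with Cy5 labeled ZRE DNA probe; 0% = Zta with DMSO and 100% = wells lacking Zta protein; inhibitors lower polarization by freeing the labeled DNA probe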
Active calls of the source: *; . = no result shown; ! = a repeat was not active.

SMILES	PAFAH2 FP inh	rCAG binder	ZTA DNA inh	PAFAH1B3 inh	PAFAH1B2 FP inh	EBNA-1 inh	EBNA-1 confirm	ZTA counter trip
Cc1ccc(OCC(=O)N/N=C\c2ccc(C)o2)c(C)c1	-2.9	-5.2	17.0	1.7	6.7	-5.2	.	.
Cc1cccc(-n2c(-c3ccoc3C)n[nH]c2=S)c1	-2.7	6.5	15.7	5.8	-1.3	5.8	.	.
CN1CCCN(C(=O)CSc2nnc(-c3cccnc3)n2C2CCCCC2)CC1	.	-2.2	.	.	.	.	.	.
COc1ccc(CNc2nc(NCc3ccc(OC)cc3)c3[nH]cnc3n2)cc1	9.8	-2.1	-6.8	5.0	3.1	39.2*	7.0	10.9
CCOC(=O)CSc1nnc(NC(=O)CN2CCN(C=O)CC2)s1	1.5	-0.9	-2.6	4.3	52.0*	-2.8	.	.
CCOC(=O)C(Cc1ccc(NC(=O)/C(=C/c2ccccc2)NC(=O)c2ccccc2)cc1)N1C(=O)c2ccccc2C1=O (stereo unspecified)	-28.7	14.6	9.9	-11.1	-3.5	40.6*	11.2	8.4
CC(NC(=O)C1CCN(C(=O)[C@@H]2Cc3ccccc3CN2)CC1)c1ccccc1 (stereo partly specified)	-0.9	-4.4	13.5	-0.8	4.7	-21.2	.	.
Cc1ccc2nc(N3C(=O)C(O)=C(C(=O)c4ccc(C)o4)C3c3ccco3)sc2c1 (stereo unspecified)	16.4	30.9	2.9	1.7	3.0	.	.	.
CCCCNC(=O)C1CCCN1C(=O)Nc1ccc2c(c1)OCO2 (stereo unspecified)	.	1.8	.	.	.	.	.	.
CCCOc1cccc(-c2nnc(N)s2)c1	1.5	-2.5	-10.3	-3.9	7.3	33.3*	-6.1	4.6
CCOC(=O)CC(=O)c1sc2c(c1N)c(=O)[nH]c(=O)n2-c1ccc(OC)cc1	-5.5	3.0	-7.2	7.2	5.3	-9.8	.	.
Cc1cccc(OCC(=O)N/N=C\C=C\c2ccc3c(c2)OCO3)c1C	1.3	5.7	-6.8	6.0	1.3	58.7*	80.3*	-1.1
Cc1cc(N2CCCN(C)CC2)n2nc(C)nc2n1	.	-2.4	.	.	.	.	.	.
O=C(NCCC1=CCCCC1)c1cnc2n(c1=O)CCS2	-0.7	-2.6	-11.8	9.8	5.2	-6.7	.	.
COc1cccc(CN2CCC(C)(Oc3cccc(Cl)c3)C2)c1OC (stereo unspecified)	.	-2.0	.	.	.	.	.	.
Cn1c(CNC(=O)c2ccc(Cl)c(Cl)c2)nnc1SCC(=O)Nc1sc2c(c1C#N)CCCC2	-2.5	0.7	8.8	6.4	6.3	30.9*	38.9*	-8.1
Cc1nc2ccc(C(=O)N3c4ccccc4N=C(c4ccc5c(c4)OCO5)C3C(=O)NCc3ccccc3)cc2[nH]1 (stereo unspecified)	.	14.1	.	.	.	.	.	.
Cn1c(=O)c(C(=O)CSc2nnc(Nc3ccccc3)s2)c(N)n(Cc2ccccc2)c1=O	-8.0	6.1	-3.3	-6.2	-6.4	35.1*	13.8	4.0
COc1cccc(NC(=O)C2C3CC4OC(=O)C2C4C3)c1 (stereo unspecified)	5.0	1.1	12.6	-5.6	0.8	3.3	.	.
COC(=O)[C@@]12C[C@@H](CC(=O)NCc3ccc(OC)c(OC)c3)C(=O)N(Cc3cccc4ccccc34)C1=CCC(C)(C)C2	.	9.4	.	.	.	.	.	.
O=C(CSCc1ccc(Cl)cc1)N/N=C/c1ccc(OCC(=O)Nc2ccccc2)cc1	-4.9	6.5	7.9	-13.0	-0.1	51.6*	29.3*	1.1
COc1ccc(-n2nc(C(=O)Nc3ccc4c(c3)OCO4)c3ccccc3c2=O)c(OC)c1	4.4	0.5	-15.2	0.6	5.1	29.3*	35.4*	-8.0
COc1ccc(C2CC(c3ccccc3)=NN2c2ccc(N)cc2)cc1 (stereo unspecified)	5.3	12.9	-14.3	-1.9	6.0	9.0	.	.
COc1ccc(C2=Nn3c(nnc3C3CCCCC3)SC2)cc1	.	-1.8	.	.	.	.	.	.
COc1ccc(CNc2nc(NCc3ccc(OC)cc3)n(C(C)=O)n2)cc1	4.5	-0.7	-0.1	6.4	1.8	65.4*	72.0*	8.8
SMILES	PAFAH2 FP inh	rCAG binder	ZTA DNA inh	PAFAH1B3 inh	PAFAH1B2 FP inh	EBNA-1 inh	EBNA-1 confirm	ZTA counter trip
COc1ccc(NC(=O)c2ccc(OC(=S)N(C)c3ccc(OC)cc3)cc2)cc1	8.8	0.8	12.8	1.9	6.2	34.0*	18.6	8.1
CCc1ccc(NC(=O)CCCNC(=O)Cn2cnc3sc(C)c(C)c3c2=O)cc1	-5.9	-0.9	10.5	-6.2	4.0	61.8*	30.6*	-10.0
O=C(CSc1nnc(-c2cccs2)o1)c1ccc2c(c1)OCO2	.	2.7	.	.	.	.	.	.
Cc1ccccc1NC(=O)Cc1nc(COC(=O)c2cc(Cl)ccc2O)cs1	0.8	-0.6	-7.0	1.8	2.9	32.7*	10.5	5.2
COc1ccc(-c2ccc(C#N)c(SCC(=O)NC3CC3)n2)cc1OC	1.6	-3.3	6.0	-1.1	4.1	32.3*	13.1	3.8
CCn1c(SCC(=O)NCCc2ccccc2)nc2c([nH]c3ccccc32)c1=O	-3.2	-2.2	11.0	11.5	0.2	41.8*	7.1	6.3
COc1ccc2c(c1)[nH]c1c(=O)n(Cc3ccccn3)cnc12	-2.6	3.0	-8.5	2.9	1.5	10.0	.	.
Cc1ccc(S(=O)(=O)Nc2ccc(Cl)cc2O)cc1	.	11.7	.	.	.	.	.	.
COc1ccccc1-c1cc(C(F)(F)F)nc(NCc2ccco2)n1	4.4	0.5	26.0	7.9	-1.9	39.8*	0.2	3.4
Cc1onc(-c2ccccc2)c1C(=O)NC(=S)NNC(=O)c1ccncc1	-14.5	3.7	4.6	6.5	0.9	-1.4	.	.
CSc1cccc(NC(=O)NCc2cccc(CNC(=O)Nc3cccc(SC)c3)c2)c1	1.9	12.0	7.2	-14.8	-12.9	34.2*	40.5*	3.0
O=[N+]([O-])c1cccc(/C=N/Nc2nc(NCc3ccccc3)nc(N3CCOCC3)n2)c1	-3.2	-2.5	11.4	3.7	4.1	48.9*	70.6*	0.3
O=C(CCCCCn1c(=S)[nH]c2cc3c(cc2c1=O)OCO3)N1CCN(Cc2ccccc2)CC1	-3.2	1.6	-0.8	3.8	2.2	36.6*	69.4*	-3.2
CCCOC(=O)c1cccc(NC(=O)COc2ccc([N+](=O)[O-])cc2)c1	-0.7	0.1	3.7	9.9	-2.8	109.0*	6.5	3.7
CCOC(=O)[C@]12CCCC=C1N(CCCOC)C(=O)[C@@H]2CC(=O)NCc1ccc(OC)c(OC)c1	.	-1.3	.	.	.	.	.	.
CCOC(=O)c1c(NC(=O)c2cccc([N+](=O)[O-])c2C(=O)O)sc2c1CCCC2	9.1	30.7	-11.0	10.9	4.4	-14.1	.	.
O=C(O)c1ccccc1NS(=O)(=O)c1cccc(C(F)(F)F)c1	11.3	15.2	9.9	6.6	11.5	-2.6	.	.

Compound activity from PubChem BioAssay.
